Only some compounds are listed: those with a hit (about 5.4% of all), similar ones and a draw of the others.
ALR H2O2 inh: human ALR oxidase inhibition via reduced H2O2; inhibition, % (test concentration not listed); purified ALR, DTT oxidation, H2O2 HRP-luminol luminescence; P55789; actives 3.8% (n = 290,000); AID 485317;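 active = mean replicate inhibition above about 79%, with every replicate also reaching it, limit read from the data; inconclusive = only one of the two criteria met; inactive = mean below limit and not every replicate reaching it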
Target sequence (P55789 whole entry, looked up): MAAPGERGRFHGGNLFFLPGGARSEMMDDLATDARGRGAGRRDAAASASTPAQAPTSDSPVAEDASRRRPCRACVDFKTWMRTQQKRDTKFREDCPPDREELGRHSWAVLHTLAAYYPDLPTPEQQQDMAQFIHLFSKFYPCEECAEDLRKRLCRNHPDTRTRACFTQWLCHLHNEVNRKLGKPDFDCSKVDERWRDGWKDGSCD
Calb FLC: affects C. albicans growth with fluconazole | growth inhibition, % (test concentration not listed) | C. albicans CaCi-2 (fluconazole-resistant clinical isolate) + fluconazole, Alamar Blue growth, 48 h | actives 0.57% (n = 300,000);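 active = growth inhibition above about 58% in most replicates, limit read from the data, passing the limit was not always enough; inconclusive = exactly half the replicates above a set limit; inactive = most replicates below a set limit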;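 note: all wells also contain fluconazole at 8 µg/ml as a sub-toxic cotreatment; 0% = median of DMSO wells and 100% = median of geldanamycin control wells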
CSC inhib: cancer stem cell inhibition | actives 1.1% (n = 300,000) | inhibition, % at 7.5 µM | cancer stem cell-like cells viability, luminescence; in the data active = inhibition above about 75%; inconclusive = no clear call, values can overlap the other calls; tested in HMLE shEcad cells
PP5 inh: inhibitors of human protein phosphatase 5 (PP5) | actives 0.18% (n = 320,000) | purified PP5c, OMFP substrate fluorescence | P53041 | AID 1987 | inhibition, % at 6.7 µM;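 active = inhibition above the campaign's mean inhibition across all tested compounds plus 3 SD, cut at about 9.5% in these data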;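 note: 0% = DMSO only and 100% = 100 µM cantharidin control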
PP1 counter: counter-screen for PP5 inhibitors: inhibitors of human PP1-alpha; P62136; purified PP1alpha, OMFP fluorescence; inhibition, % at 6.7 µM; actives 0.9% (n = 320,000); AID 2235;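 active = inhibition above the mean inhibition of all tested compounds plus 3 SD, computed separately for each screening campaign, cut at about 15% in these data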
Target sequence (P62136 whole entry, looked up): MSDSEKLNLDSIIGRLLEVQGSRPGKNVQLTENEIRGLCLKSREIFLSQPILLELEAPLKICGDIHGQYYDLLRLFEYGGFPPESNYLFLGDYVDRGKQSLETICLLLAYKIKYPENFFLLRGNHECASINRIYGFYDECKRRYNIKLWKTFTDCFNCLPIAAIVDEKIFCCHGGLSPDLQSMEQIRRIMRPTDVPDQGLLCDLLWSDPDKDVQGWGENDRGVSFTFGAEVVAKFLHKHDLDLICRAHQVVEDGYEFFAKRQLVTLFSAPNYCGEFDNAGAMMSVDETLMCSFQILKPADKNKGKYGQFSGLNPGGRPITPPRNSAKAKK
* = called active by the depositor; ? = inconclusive; · = no result given; + = active, no number.

SMILES	ALR H2O2 inh	Calb FLC	CSC inhib	PP5 inh	PP1 counter
CCCCCOc1ccc(C(=O)OC(C)C(=O)NCc2ccco2)cc1 (centres undefined)	0	-2	1	5	-4
CN(C)c1ccc(/C=N/NC(=O)CCC(=O)NCc2ccccc2)cc1	87*	0	6	4	-2
CCOc1ccc(CC(=O)NCCc2cnc[nH]2)cc1	·	1	-7	-1	-5
COc1ccc(-n2c(/C=C3\C(=O)N(C)c4ccccc43)nc3ccccc3c2=O)cc1	97*	-3	9	-1	-1
O=C(COc1ccc(Cl)cc1Cl)NNC(=S)NC(=O)c1ccco1	·	66	28	-2	5
O=C(NC1CCCCC1)c1cccc(COCC(F)(F)F)c1	-7	24	-16	2	-7
O=C(c1ccc([N+](=O)[O-])cc1)N1CCSC1c1ccccc1Cl (centres undefined)	-54	-5	-4	1	-7
COc1ccc(/C=N/n2cncn2)cc1CSc1ccccn1	99*	2	-10	1	2
O=C1NN(c2ccccc2)C(=O)/C1=C\c1ccccc1	90*	8	8	·	·
O=C1c2ccccc2C(=O)c2c1cccc2N1CCCC1	·	80*	34	6	0
Cc1c(C)n(Cc2ccccc2)c2ccc(C(=O)OCCN(C)C)cc12	-6	-13	85*	3	1
COc1cc(C(=O)N/N=C/c2cn(Cc3ccccc3)c3ccccc23)ccc1O	85*	13	6	·	·
O=C(Nc1nc2ccccc2s1)Nc1ccc([N+](=O)[O-])cc1Cl	·	1	10	1	-2
Cc1nc(-c2nnc(SCC(=O)Nc3ccc(C(F)(F)F)cc3)n2C)cs1	-8	28	-2	2	-3
CCN(CCCNC(=O)COc1cc(=O)n(C)c2ccccc12)c1cccc(C)c1	98*	10	-15	2	1
Cn1c(-c2cc(Br)ccc2O)n[nH]c1=S	98*	-6	-7	1	3
Cn1c(=O)[nH]c(=O)c2c1nc(N1CCCC1)n2CCCSc1nc2ccccc2o1	5	8	-11	2	2
CCOc1cc(/C=N/N=C2/NC(=O)C(CC(=O)O)S2)ccc1OCc1ccccc1Cl (centres undefined)	98*	-4	13	4	3
O=C(c1ccc(CS(=O)(=O)c2ccc(Br)cc2)o1)N1CCN(c2ccccn2)CC1	0	-2	-7	1	-4
COc1ccc(N(CC(=O)Nc2ccccc2C(N)=O)S(=O)(=O)c2ccc(C)c([N+](=O)[O-])c2)cc1	·	95*	-9	1	-3
Cc1cc(Cl)n2c(nc3ccccc32)c1C#N	·	94*	·	·	·
COCCN(CCOC)S(=O)(=O)c1ccc(C(=O)Nc2nnc(C)o2)cc1	-35	4	-10	0	2
CCCCCC1CCC(c2n[nH]c(=S)n2C)CC1 (centres undefined)	-2	99*	31	2	1
CCCSc1cc(=O)n(-c2ccccc2)nc1C(=O)O	4	0	-18	3	-5
COc1ccc2c(c1)c1nc3ccccc3nc1n2CCCN1C(=O)c2ccccc2C1=O	0	-3	12	3	-1
SMILES	ALR H2O2 inh	Calb FLC	CSC inhib	PP5 inh	PP1 counter
COc1ccc(C)cc1S(=O)(=O)N1CC(C)OC(C)C1 (centres undefined)	-2	-1	2	0	-1
CCCc1cc(=O)oc2cc(OCC(=O)Nc3ccc4c(c3)OCCO4)ccc12	-4	5	8	1	0
C=CC(C)(C)c1c(O)c(CC=C(C)C)c(O)c2c(=O)c3ccc(O)c(O)c3oc12	12	84*	-7	4	1
CCc1ccc2c(c1)C(=O)C(=O)N2CC(=O)Nc1ccc(NC(=O)c2ccccn2)cc1	2	3	-22	3	16*
O=C(Nc1ccc(S(=O)(=O)Nc2ncccn2)cc1)c1cccnc1	-4	6	-12	3	1
CC(C)(C)N1C(=O)c2ccc(C(=O)Nc3ccc(O)cc3)cc2C1=O	98*	-4	13	1	0
CCNC(=S)Nc1ccc(N2CCCCC2)cc1	99*	1	-10	0	1
Cc1ccccc1-c1nc(CS(=O)CC(=O)NCCN2CCN(Cc3ccccc3)CC2)c(C)o1 (centres undefined)	99*	5	-2	2	-2
CN1C(=O)/C(=C/c2cc(N=Nc3ccccc3)ccc2O)SC1=S	-11	-2	+	2	-2
C/C(C=O)=C/c1ccccc1	-16	·	-12	1	-1
Cc1ccc(NC(=O)CSc2nnc(-c3ccco3)c(-c3ccco3)n2)cc1	99*	0	-15	2	8
O=C(N/N=C/c1cc([N+](=O)[O-])cc(Br)c1O)C12CC3CCC(CC(C3)C1)C2	-2	24	45	0	-2
Cc1ccc(S(=O)(=O)Nc2ccc(N3CCCCC3)cc2)cc1	98*	-6	8	5	0
O=C(/C=C/c1ccc2c(c1)OCO2)Nc1nncs1	·	-1	57	-2	-7
CCN(CC)CCN1C(=O)c2ccccc2NC1c1ccc(N(C)C)cc1 (centres undefined)	48	0	1	-1	-2
COc1ccc(CNC(=O)Cc2c(C(=O)O)[nH]c3ccccc23)c(OC)c1	0	8	2	1	-2
C/C(CC(=O)Nc1ccc(N(C)C)cc1)=N\NC(=O)c1cnccn1	99*	12	-11	0	-2
COc1cccc(C2CC3(CC(C)(C)NC(=S)N3)Oc3cc(O)ccc32)c1 (centres undefined)	7	11	·	2	-2
CC(NCc1ccc(S(N)(=O)=O)cc1)C(=O)Nc1ccc([N+](=O)[O-])cc1Cl (centres undefined)	-12	3	7	-1	7
CCCc1nnc(NC(=O)c2cc3ccccc3o2)s1	-4	-3	-15	-1	-3
COc1ccc(OC)c(S(=O)(=O)Nc2ccccc2O)c1	99*	2	-5	4	1
N#Cc1ccc(OCC(=O)N2CCN(S(=O)(=O)c3ccc(Cl)s3)CC2)cc1	-1	·	·	0	3
C/C(=N\NC(=O)CCc1c[nH]c2ccccc12)c1ccc([N+](=O)[O-])cc1	-21	27	5	3	-2
S=C(NCCN1CCOCC1)NC1CCCC1	-6	51*	0	2	-2
CC(C)OCCCN1C=C2C(=O)C(C)(OC(=O)CCc3ccccc3)C(=O)C=C2C=C1c1ccc(C#N)cc1 (centres undefined)	-61	24	-8	5	1
Nc1ccc(N(c2ccccc2)c2ccc(N)cc2)cc1	·	-14	90*	1	17*
CC1=NNC(=O)C1C(c1ccc(F)cc1)C(C#N)C#N (centres undefined)	30	-2	13	2	-4

Screening results: PubChem BioAssay, several laboratories
